Drawing on PubChem BioAssay (NCI), this text covers growth for 38 compounds.

Compounds without any hit were thinned out: in the full panel of roughly 83,000, 20% have a hit.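 Plates (96-well) were seeded with cells, treated with compound at one concentration, and incubated for 48 hours before percent growth was determined.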 Unmarked numbers belong to inactive results. The source made the active and inactive calls. How the source made its calls: active means growth percent below 10; inactive means the rest.

The first test deals with SR leukemia. The test is described as follows: NCI-60 one-dose screen, 48 h (100 = growth as untreated, 0 = no growth, -100 = all killed). The following applies: 10 µM unless noted.
As for `C=C1C(=O)O[C@H]2[C@H]1CC/C(COC(=O)NCCc1ccc(Br)cc1)=C\CC[C@@]1(C)O[C@@H]21`, the growth is -4.11% (active).
Still for that read-out and setting: then `COc1ccc(C(=O)/C=C/c2ccc(/C=C/c3cc(OC)c(OC)c(OC)c3)cc2)cc1`, with 9.61% (active); and `COc1ccc(C2CC(=O)Nc3c2c(C)nn3-c2nc3ccccc3[nH]2)cc1OC` (stereo unspecified), with 32.8%; and `O=C(O)c1ccc(-n2cc(CNc3ccc(C(F)(F)F)cc3)c(-c3ccccc3)n2)cc1`, with 84.1%.
The same measure, in the same setting: the figure for `C=C1C(=O)O[C@H]2[C@H]1CC/C(COC(=O)NCCc1cccc(OC)c1)=C\CC[C@@]1(C)O[C@@H]21` is 0.839% (active).
Same read-out and setting: then `Nc1ccc(S(=O)(=O)c2ccc(Cl)cc2)cc1`, with 112%; and `C/C(=C\c1csc(C)n1)[C@@H]1C[C@@H]2O[C@]2(C)CCC[C@H](C)[C@H](O)[C@@H](C)C(=O)C(C)(C)[C@@H](O)CC(=O)N1`, with -39.1% (active); and `CCNC(=O)C1CCCN1C(=O)C(CCCN=C(N)N)NC(=O)C(CC(C)C)NC(=O)C(CC(C)C)NC(=O)C(Cc1ccc(O)cc1)NC(=O)C(CO)NC(=O)C(Cc1c[nH]c2ccccc12)NC(=O)C(Cc1cnc[nH]1)NC(=O)C1CCC(=O)N1` (stereo unspecified), with 102%.
Turning to `O=C(O)C(=Cc1c2ccccc2cc2ccccc12)C(=O)O`, the growth was 102%.
On the same count and under the same terms, the figure for `CCCCCCCCCCn1cc[n+](C)c1` is 104%.
Same read-out and setting: the figure for `Cc1oc2ncnc(Nc3ccccc3)c2c1C(=O)NCCO` is 52.2%; for `O=C(Nc1ccc(I)cc1)c1cc([N+](=O)[O-])ccc1O` it is 36.6%.
The same measure, in the same setting: then `C[C@]12CC[C@@H]3c4cc(O)c(O)cc4CC[C@H]3[C@@H]1CC[C@@H]2O`, with 9.22% (active); and `O=C1C2=C(C(=O)c3c(O)ccc(O)c31)N(c1cccnc1)Cc1ccccc1O2`, with -10.1% (active); and `CCCCCCc1nc2c(c(C)nn2-c2ccccc2)c2c1CCCCC2`, with 97.7%.
`COc1ccc(-c2nc3sccn3c2-c2ccnc(NCCCNS(=O)(=O)c3ccc(C)cc3)n2)cc1`: the growth is 33.1%.
Same read-out and setting: then `NC(=O)c1cccc(N2Cc3ccccc3OC3=C2C(=O)c2c(O)ccc(O)c2C3=O)c1`, with -5.71% (active); and `Nc1cccc2c1CN(C1CCC(=O)NC1=O)C2=O` (stereo unspecified), with 71.8%.
On the same count and under the same terms, then `COc1ccc2c(c1)C(=O)/C(=C/c1ccc(O)cc1)O2`, with 74.1%.
Turning to `COc1cccc(-c2nc3sccn3c2-c2ccnc(NCCCNS(=O)(=O)c3ccc(F)cc3)n2)c1`, the growth is 28.9%.
The same measure, in the same setting: the figure for `O=C1NCC(c2cc3ccccc3[nH]c2=O)Nc2ccccc21` (stereo unspecified) is 100%; for `COC1=CC(c2ccc[nH]2)=N/C1=C\c1[nH]c(C)c(C(=O)CCCCC(=O)NCc2ccccc2)c1C` it is 91%.
As to `COc1ncc(-c2ccc3ncnc(Nc4cccc(Cl)c4)c3c2)cc1NS(=O)(=O)C1CC1`, the growth is 46.9%.
The same measure, in the same setting: the figure for `C=C1C(=O)O[C@H]2[C@H]1CC/C(Cn1cc(-c3ccsc3)nn1)=C\CC[C@@]1(C)O[C@@H]21` is 3.37% (active).
In the case of `C=C1C(=O)O[C@H]2[C@H]1CC/C(COC(=O)NCCc1ccc(OC)cc1)=C\CC[C@@]1(C)O[C@@H]21`, the growth was -4.05% (active).
Same read-out and setting: then `CCN(C(=O)c1cc2ccccc2[nH]1)[C@H]1CCC[C@@H](NCc2ccc(OC)cc2)C1`, with 69.2%.
On the same count and under the same terms, then `COc1ccc(C2NC3=C(CCCC3)C(C#N)(C#N)C2(C#N)C#N)cc1` (stereo unspecified), with 1.12% (active); and `CCCCCc1c(C)[nH]c(/C=c2\[nH]/c(=C3/C=c4ccccc4=N3)cc2OC)c1C`, with -20.3% (active); and `Nc1c(C(=O)Nc2cccc(Cl)c2Cl)sc2nc3c(cc12)C(=O)CCC3`, with 95.6%.
The same measure, in the same setting: then `O=C1CCC/C=C\C[C@H]2C=CC(=O)/C2=C/C[C@H](C/C=C\CC(F)(F)F)O1`, with 4.02% (active); and `COc1ccc(/C=C/C(=O)/C=C/c2cc3ccc(Cl)cc3[nH]c2=O)cc1`, with -0.34% (active).
Take `N#Cc1c(NC(=O)c2ccc([N+](=O)[O-])o2)[n+]([O-])c2cc(F)c(F)cc2[n+]1[O-]`: the growth was 77.3%.
Same read-out and setting: the figure for `CC(CCc1ccccc1)NC(=O)c1n[nH]c(=O)c2ccccc12` (stereo unspecified) is 60.7%; for `COc1ccc(/C=C/c2cc(N3CCOCC3)c3cc(F)c(F)cc3n2)cc1OC` it is 16.2%.
Take `CC(C)C[C@H](NC(=O)Cn1ccc(NCc2ccccc2)cc1=O)B(O)O`: the growth was 5.45% (active).
With `CCNc1nc(N2CC(=O)Nc3cc(OC)ccc32)c2ccccc2n1`, the growth is 24.3%.
For `COc1ccc(/C=C/c2nc(N3CCOCC3)c3nc(Cl)c(Cl)cc3n2)cc1OC`, the growth was 83.3%.
Consider `O=S=Nc1ccc([N+](=O)[O-])cc1`, for which the growth is 90.3%.

A further test has as its system RPMI-8226 leukemia. The test is described as above. The following applies: 10 µM unless noted.
For `C=C1C(=O)O[C@H]2[C@H]1CC/C(COC(=O)NCCc1ccc(Br)cc1)=C\CC[C@@]1(C)O[C@@H]21`, the growth was 2.82% (active).
Still for that read-out and setting: then `COc1ccc(C(=O)/C=C/c2ccc(/C=C/c3cc(OC)c(OC)c(OC)c3)cc2)cc1`, with -0.626% (active).
With `COc1ccc(C2CC(=O)Nc3c2c(C)nn3-c2nc3ccccc3[nH]2)cc1OC` (stereo unspecified), the growth is 85.4%.
As to `O=C(O)c1ccc(-n2cc(CNc3ccc(C(F)(F)F)cc3)c(-c3ccccc3)n2)cc1`, the growth was 76.6%.
Still for that read-out and setting: the figure for `C=C1C(=O)O[C@H]2[C@H]1CC/C(COC(=O)NCCc1cccc(OC)c1)=C\CC[C@@]1(C)O[C@@H]21` is 25.1%; for `Nc1ccc(S(=O)(=O)c2ccc(Cl)cc2)cc1` it is 101%; for `C/C(=C\c1csc(C)n1)[C@@H]1C[C@@H]2O[C@]2(C)CCC[C@H](C)[C@H](O)[C@@H](C)C(=O)C(C)(C)[C@@H](O)CC(=O)N1` it is -45.3% (active).
Consider `CCNC(=O)C1CCCN1C(=O)C(CCCN=C(N)N)NC(=O)C(CC(C)C)NC(=O)C(CC(C)C)NC(=O)C(Cc1ccc(O)cc1)NC(=O)C(CO)NC(=O)C(Cc1c[nH]c2ccccc12)NC(=O)C(Cc1cnc[nH]1)NC(=O)C1CCC(=O)N1` (stereo unspecified), for which the growth was 33.3%.
On the same count and under the same terms, the figure for `O=C(O)C(=Cc1c2ccccc2cc2ccccc12)C(=O)O` is 103%; for `CCCCCCCCCCn1cc[n+](C)c1` it is 116%.
Still for that read-out and setting: the figure for `Cc1oc2ncnc(Nc3ccccc3)c2c1C(=O)NCCO` is 94.8%.
For the compound `O=C(Nc1ccc(I)cc1)c1cc([N+](=O)[O-])ccc1O`, the growth was 10.1%.
Same read-out and setting: then `C[C@]12CC[C@@H]3c4cc(O)c(O)cc4CC[C@H]3[C@@H]1CC[C@@H]2O`, with 30.9%.
Same read-out and setting: the figure for `O=C1C2=C(C(=O)c3c(O)ccc(O)c31)N(c1cccnc1)Cc1ccccc1O2` is -8.47% (active).
Still for that read-out and setting: then `CCCCCCc1nc2c(c(C)nn2-c2ccccc2)c2c1CCCCC2`, with 105%.
Turning to `COc1ccc(-c2nc3sccn3c2-c2ccnc(NCCCNS(=O)(=O)c3ccc(C)cc3)n2)cc1`, the growth is 23.2%.
For `NC(=O)c1cccc(N2Cc3ccccc3OC3=C2C(=O)c2c(O)ccc(O)c2C3=O)c1`, the growth is -13.4% (active).
For the compound `Nc1cccc2c1CN(C1CCC(=O)NC1=O)C2=O` (stereo unspecified), the growth was 109%.
Still for that read-out and setting: then `COc1ccc2c(c1)C(=O)/C(=C/c1ccc(O)cc1)O2`, with 35.1%.
Same read-out and setting: the figure for `COc1cccc(-c2nc3sccn3c2-c2ccnc(NCCCNS(=O)(=O)c3ccc(F)cc3)n2)c1` is 17.4%; for `O=C1NCC(c2cc3ccccc3[nH]c2=O)Nc2ccccc21` (stereo unspecified) it is 106%.
The same measure, in the same setting: then `COC1=CC(c2ccc[nH]2)=N/C1=C\c1[nH]c(C)c(C(=O)CCCCC(=O)NCc2ccccc2)c1C`, with 65.6%; and `COc1ncc(-c2ccc3ncnc(Nc4cccc(Cl)c4)c3c2)cc1NS(=O)(=O)C1CC1`, with 26.7%; and `C=C1C(=O)O[C@H]2[C@H]1CC/C(Cn1cc(-c3ccsc3)nn1)=C\CC[C@@]1(C)O[C@@H]21`, with -43.2% (active).
For the compound `C=C1C(=O)O[C@H]2[C@H]1CC/C(COC(=O)NCCc1ccc(OC)cc1)=C\CC[C@@]1(C)O[C@@H]21`, the growth is 17.5%.
Turning to `CCN(C(=O)c1cc2ccccc2[nH]1)[C@H]1CCC[C@@H](NCc2ccc(OC)cc2)C1`, the growth is 86%.
In the case of `COc1ccc(C2NC3=C(CCCC3)C(C#N)(C#N)C2(C#N)C#N)cc1` (stereo unspecified), the growth was 79.9%.
`CCCCCc1c(C)[nH]c(/C=c2\[nH]/c(=C3/C=c4ccccc4=N3)cc2OC)c1C`: the growth is -49.5% (active).
Take `Nc1c(C(=O)Nc2cccc(Cl)c2Cl)sc2nc3c(cc12)C(=O)CCC3`: the growth was 102%.
Turning to `O=C1CCC/C=C\C[C@H]2C=CC(=O)/C2=C/C[C@H](C/C=C\CC(F)(F)F)O1`, the growth is -4.51% (active).
Same read-out and setting: the figure for `COc1ccc(/C=C/C(=O)/C=C/c2cc3ccc(Cl)cc3[nH]c2=O)cc1` is 19.9%.
Same read-out and setting: then `N#Cc1c(NC(=O)c2ccc([N+](=O)[O-])o2)[n+]([O-])c2cc(F)c(F)cc2[n+]1[O-]`, with 111%; and `CC(CCc1ccccc1)NC(=O)c1n[nH]c(=O)c2ccccc12` (stereo unspecified), with 85.6%; and `COc1ccc(/C=C/c2cc(N3CCOCC3)c3cc(F)c(F)cc3n2)cc1OC`, with 43.2%.
On the same count and under the same terms, the figure for `CC(C)C[C@H](NC(=O)Cn1ccc(NCc2ccccc2)cc1=O)B(O)O` is -13.9% (active).
Take `CCNc1nc(N2CC(=O)Nc3cc(OC)ccc32)c2ccccc2n1`: the growth was 27.3%.
As to `COc1ccc(/C=C/c2nc(N3CCOCC3)c3nc(Cl)c(Cl)cc3n2)cc1OC`, the growth was 98.7%.
The same measure, in the same setting: the figure for `O=S=Nc1ccc([N+](=O)[O-])cc1` is 102%.
